# High-throughput results deposited in PubChem by National Center for Advancing Translational Sciences (NCATS).
# An excerpt weighted towards active compounds, which were near 11% of everything screened.
# AMA1 RON2 block: AMA1-RON2 (P. falciparum) interaction inhibition | AID 720542 | AlphaScreen AMA1-biotinylated RON2 peptide binding | Potency, µM (doses to about 58.2 µM), inactives show at the top dose activity change, negative = inhibition, most hits filed as inhibitors | 0.2% of 360,000 active;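 also: 0% = vehicle wells and -100% = peptide control; nearly all actives have a fitted effect of over 45% in size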
#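 AMA1 (3D7) with his tag at 25 nM final met compounds first, then biotinylated RON2 peptide at 25 nM; detection used donor plus acceptor beads, 10 µg/mL apiece, read by AlphaScreen after 30 min at room temperature.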
# Pf growth 96h: inhibits malaria parasite growth, 96 h. Potency, µM (highest dose often 28.7 µM), for inactives: at the top dose activity change, negative = inhibition, most hits filed as inhibitors. P. falciparum luciferase reporter growth, 96 h. 6.9% of 320,000 active
#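 Cell-based qHTS: luciferase-tagged P. falciparum in erythrocytes (2% hematocrit, 0.05% parasitemia final) incubated with compounds for 96 hours, 37 C, 5% CO2; luciferase detection reagent then added and luminescence measured.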
# HCV inhibitor: blocks hepatitis C virus | Huh7.5.1 HCVcc-Cre infection, luciferase reporter, 44 h | Potency, µM (series often up to 41.8 µM), for inactives: top-dose activity change, negative = inhibition, hits mostly inhibitors | 3.4% of 340,000 active | AID 651820
#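 1,000 cells/well; 4 h culture; + compound; + HCVcc-Cre (~0.5 moi); 44 h; luciferase substrate, RT 15 min; read 15 sec.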
# AmpC inh no detg: blocks E. coli AmpC beta-lactamase in detergent-free assay. P00811. AmpC nitrocefin hydrolysis, absorbance 480 nm, 0.0001% Triton. Potency, µM (titrated, usually from 57.1 µM), inactives show at the highest dose activity change, negative = inhibition, most hits filed as inhibitors. 0.52% of 330,000 active. AID 485341;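 also: plate controls were no compound for no effect and no enzyme for full effect; nearly all actives have a fitted effect of over 20% in size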
# Target sequence (P00811 whole entry, looked up): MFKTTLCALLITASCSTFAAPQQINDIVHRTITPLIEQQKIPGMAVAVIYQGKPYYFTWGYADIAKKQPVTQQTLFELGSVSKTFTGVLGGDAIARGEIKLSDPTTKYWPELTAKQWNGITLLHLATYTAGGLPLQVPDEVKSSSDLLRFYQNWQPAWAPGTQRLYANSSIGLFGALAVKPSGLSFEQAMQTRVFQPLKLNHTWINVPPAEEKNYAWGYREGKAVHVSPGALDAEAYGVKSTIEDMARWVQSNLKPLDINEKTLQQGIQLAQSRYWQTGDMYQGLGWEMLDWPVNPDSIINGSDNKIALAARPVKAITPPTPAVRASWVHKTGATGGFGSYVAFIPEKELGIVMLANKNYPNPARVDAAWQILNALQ
#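 AmpC (5.3 nM in the dispensed reagent) in 20 mM phosphate pH 7.0 with 0.01% (detergent screen) or 0.0001% Triton X-100 was preincubated with compounds for 15 min at room temperature. Nitrocefin was then added from an 800 uM solution, and hydrolysis was followed at 480 nm.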
# AmpC inh detg: AmpC beta-lactamase inhibition with detergent present; P00811; AmpC hydrolysis of nitrocefin, absorbance 480 nm, 0.01% Triton; Potency, µM (doses to about 114 µM), for inactives: top-dose activity change, negative = inhibition, most hits filed as inhibitors; 0.041% of 370,000 active;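 also: 0% = no-compound wells and -100% = no-enzyme wells; nearly all actives have a fitted effect of over 25% in size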
#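 AmpC (5.3 nM in the dispensed reagent) in 20 mM phosphate pH 7.0 with 0.01% (detergent screen) or 0.0001% Triton X-100 was preincubated with compounds for 15 min at room temperature. Nitrocefin was then added from an 800 uM solution, and hydrolysis was followed at 480 nm.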
# Pf growth 48h: P. falciparum growth inhibition at 48 hours (one generation). 5.9% of 310,000 active. Potency, µM (top dose mostly 28.7 µM), for the others: at the top dose activity change, negative = inhibition, actives largely listed as inhibitors. P. falciparum luciferase growth in erythrocytes, 48 h
#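 Read-out is firefly luciferase luminescence from an integrated reporter in P. falciparum, so falling signal marks reduced parasite growth. Infected erythrocytes were at 2% hematocrit and 0.1% parasitemia (final) in Albumax-supplemented RPMI 1640.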
# The depositor's hits bear a star; ? = inconclusive; / = not tested or not shown; [ ] = another dose, or the depositor's remark. Calls follow the shape of the dose curve; as a rule, active = well fitted curve in the direction sought with a large enough effect; inconclusive = small, poorly fitted or top-dose-only effect, or another doubt; inactive = no such curve, though single readings can be large; an effect the other way counts as inactive or inconclusive. Unless noted, % is scaled to controls: 0 for no effect and ±100 for the full control effect; potency is read from the fitted curve at half-maximal effect.
SMILES,AMA1 RON2 block,Pf growth 96h,HCV inhibitor,AmpC inh no detg,AmpC inh detg,Pf growth 48h
O=c1[nH]c2ccccc2cc1CN(Cc1cccnc1)S(=O)(=O)c1ccc([N+](=O)[O-])cc1,-1.1%,4.65µM*,0.8%,2.5%,0.1%,?
Cc1ccc(Cl)cc1N1CCN(C(=O)c2ccc3c(c2)N(Cc2ccccc2)CCS3)CC1,/,/,/,/,11.6%,/
CCOc1ccc(C(=O)N2CCC(C(=O)c3ccc4c(c3)OCCO4)CC2)cc1,-11.6%,68.6%,10µM*,36.6%,-3.7%,-15.6%
COc1c(C)cccc1C(=O)Nc1ccc(-c2nc3ccccc3s2)c(Cl)c1,/,/,/,/,24.6%,/
O=C(CSc1nc(-c2ccccc2F)nc2cc(=O)[nH]n12)Nc1cccc(C(F)(F)F)c1,/,/,/,/,-2.3%,/
N#CCC(=O)Nc1ccc(C(=O)OC(C(=O)Nc2ccc([N+](=O)[O-])cc2Br)c2ccccc2)cc1 (centres undefined),-7.7%,/,?,/,/,/
Cc1ccc(NC(=O)c2sc3ncnc(N(C)C4CCCCC4)c3c2C)cc1,/,/,/,/,13.5%,/
CCOC(=O)C1=C(C)N=C2SC(C(=O)OC)=CC(=O)N2C1c1cccc(OC)c1 (centres undefined),-0.3%,-16.2%,10.1%,-27.4%,5.8%,7.38µM*
COc1cccc(CNCCc2c[nH]c3ccccc23)c1OCc1ccccc1,?,34.3%,10µM*,7.5%,?,?
CCN(CC(=O)Nc1ccc(NC(C)=O)cc1)C(=O)/C=C/c1ccccc1,0.8%,21.8%,12.6%,-19.9%,?,27.5%
CN1CCN(C(=O)CC2(CC(=O)O)CCCC2)CC1,-2.0%,6.0%,11.6%,-41.1%,?,-3.9%
COc1cnc(-c2ccccc2)nc1Oc1ccccc1C,9.7%,?,-15.6%,19.5%,8.2%,?
N#CC1=C(N)n2c(s/c(=C\c3ccco3)c2=O)=C(C#N)C1c1ccco1 (centres undefined),-18.9%,?,5.5%,-43.9%,-6.9%,-11.9%
COc1ccccc1CNC(=O)c1ccc(CSc2nc3ccncc3n2Cc2ccccc2C)cc1,/,/,/,/,19.8%,/
CC(C)c1ccc(OC(=O)c2cc(-c3ccccc3)on2)cc1,/,/,/,/,26.0%,/
O=C(NCc1nc2ccccc2n1Cc1ccccc1Cl)c1ccccc1,/,/,/,/,-12.7%,/
CCN(CC)c1ccc(N)cc1,11.2µM*,?,?,-6.4%,-3.2%,1.85µM*
COc1cc2c(cc1OC)C1O[C@](CCCCN3C(=O)c4ccccc4C3=O)(C2)OC2=C1C(=O)CC(C)(C)C2,/,?,/,139.6%[11.4 µM],-13.5%[22.9 µM],0.239µM*
CCOc1ccccc1C(=O)NCC(c1ccc(N(C)C)cc1)N1CCc2ccccc21 (centres undefined),/,/,/,/,18.2%,/
CN(C)CCNC(=O)/C=C/c1cn(-c2ccccc2)nc1-c1cc2ccccc2oc1=O,-0.5%,8.28µM*,1.0%,95.5%,7.7%,-15.8%
Oc1ccc(Br)cc1CNc1cnc2ccccc2c1,8.8%,11.7µM*,?,17.8µM*,-3.0%,?
CCOc1ccccc1NC(C)C(=O)NC(=O)NC1CCCCC1 (centres undefined),-18.4%,13.1µM*,-4.1%,-10.1%,-15.6%,?
CC(=O)OC1C(OC(C)=O)N(C(C)=O)C(=O)N1C(C)=O (centres undefined),1.7%,9.28µM*,15.2%,-7.1%,?,-3.9%
Cc1cccc(NC(=O)c2cc(-c3cc(C)ccc3O)n[nH]2)c1,72.0%,?,9.2%,-29.7%,-8.1%,?
O=C(/C=C/c1cn(CC(O)CN2CCOCC2)c2ccccc12)c1cccs1 (centres undefined),/,?,/,143.2%,-12.7%,6.57µM*
SMILES,AMA1 RON2 block,Pf growth 96h,HCV inhibitor,AmpC inh no detg,AmpC inh detg,Pf growth 48h
COC1C(OC(=O)/C=C/C=C/C=C/C=C/C(=O)O)CCC2(CO2)C1C1(C)OC1CC=C(C)C (centres undefined),/,?,/,/,/,0.0038µM*
CCOc1ccc(NC(=O)CSc2nnc(C3CC3)n2C)cc1,-4.1%,2.08µM*,-2.2%,-8.1%,-2.3%,-2.9%
Cc1ccc(/C=N/n2c(C3CCCCC3)n[nH]c2=S)s1,31.5%,2.08µM*,6.6%,-30.1%,-4.6%,?
O=C(O)CCNc1cc(N2CCN(C(=O)c3ccco3)CC2)c2noc3c2c1C(=O)c1ccccc1-3,31.6µM*,19.3%,-2.0%,166.5%,-0.6%,?
CCCSc1nnc2n(-c3cccc(C)c3)c(=O)c3c4c(sc3n12)CCCC4,/,/,/,/,10.3%,/
CCCNC(=O)N1[C@H]2CC[C@@H]1C(C(=O)OC)=C(c1ccc(F)cc1OCc1ccccc1)C2,-10.0%,?,16.6%,91.4%,2.5%,?
CC(C)CCNC(=O)c1cc(C(=O)c2cc(Br)ccc2O)cn(CCC(C)C)c1=O,-2.0%,0.415µM*,?,-39.2%,-15.6%,1.04µM*
Cc1ccc(-c2cc(-c3coc4ccccc4c3=O)c3c(n2)-c2ccccc2OC3)cc1,/,/,/,/,-3.1%,/
Nc1nc(-c2ccc(Cl)cc2)c(N=Nc2ccc(S(=O)(=O)N3CCOCC3)cc2)s1,-8.3%,?,11.2µM*,-27.9%,-10.5%,-5.4%
CC(NC(=S)Nc1ccc(Cl)cc1)C(c1ccccc1)N1CCOCC1 (centres undefined),8.2%,10.4µM*,12.5%,-1.8%,-12.3%,?
Cc1noc(C)c1C(=O)N1CCC2(CC1)Oc1ccc(F)cc1C(=O)C21CC(c2ccc(Cl)cc2)=NO1 (centres undefined),4.9%,?,-10.2%,181.4%,0.2%,11.7µM*
Cc1onc(-c2ccccc2)c1C(=O)Nc1ccc(OC(C)C)cc1,-8.1%,-9.2%,-15.2%,-13.3%,?,3.3%
CN(C[C@@H](Cc1cccc2ccccc12)N(C[C@H](Cc1ccccc1)N(CCc1ccccc1)N=O)N=O)N=O,10.6%,0.0%,-12.9%,-49.4%,-1.0%,-0.3%
COc1ccc(NC(=O)CNC(=O)Cn2cnc3sc(C)c(C)c3c2=O)cc1OC,-11.3%,10.4µM*,21.3%,-2.2%,-8.0%,0.7%
Oc1c(C(c2ccccc2F)N2CCOCC2)sc2nc(-c3ccco3)nn12 (centres undefined),/,/,/,/,3.9%,/
COC1C(OC(=O)/C=C/C=C/C=C/C=C/C(=O)O)CCC2(CO2)C1C1(C)OC1CC=C(C)C (centres undefined) (tested in a mixture with another compound),-2.2%,/,11.8%,/,/,/
CCN(CC)C1=NC(=[N+](CC)CC)c2ccccc21,3.1%,0.294µM*,?,1.2%,-0.5%,0.738µM*
COCCNC(=S)N1CCC(C(=O)c2ccc(Cl)cc2)CC1,17.5%,/,/,/,/,/
COc1ccc(-c2[nH]ncc2-c2ccc(Cl)cc2)c(O)c1,-0.5%,4.15µM*,19.9%,/,-5.5%,11.7µM*
CCOc1nc(-c2ccccc2)ccc1-c1noc(-c2ccco2)n1,20.8%,15.8%,10µM*,-41.9%,?,?
CCCCn1cc(S(=O)(=O)c2ccc(OC)cc2)c(=O)c2cc(CC)ccc21,/,/,/,/,5.3%,/
